Bioassay records: PubChem BioAssay, several laboratories
MazEF act – activators of E. coli MazEF toxin-antitoxin RNase; activation, % at 20 µM; 350,000 compounds, 0.32% hits; FAM/BHQ RNA-DNA oligo cleavage fluorescence, 5 h; AID 504720; in the data active means activation above about 50%
Target sequence (P0AE70 whole entry, looked up): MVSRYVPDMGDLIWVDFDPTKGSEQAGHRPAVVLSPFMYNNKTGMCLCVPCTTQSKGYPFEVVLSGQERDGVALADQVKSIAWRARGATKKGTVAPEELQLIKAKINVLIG
BoNT F protease – inhibitors of Botulinum neurotoxin F light chain protease | Multiplex microsphere protease cleavage assay, flow cytometry | inhibition, % at 10 µM | 360,000 compounds, 0.22% hits | AID 588497; in the data active means inhibition above about 35%, passing the limit was not always enough; inconclusive means no clear call, values can overlap the other calls; further: plate controls were buffer without enzyme for full effect and enzyme alone for no effect
BoNT A protease – inhibitors of Botulinum neurotoxin A light chain protease. 360,000 compounds, 0.17% hits. inhibition, % at 10 µM. multiplex microsphere protease substrate cleavage, flow cytometry; further: plate controls were buffer without enzyme for full effect and enzyme alone for no effect
Anthrax LF inh2 – blocks Bacillus anthracis lethal factor protease; inhibition, % at 10 µM; 360,000 compounds, 0.12% hits; P15917; multiplex microsphere protease cleavage assay, LF; further: plate controls were buffer without enzyme for full effect and enzyme alone for no effect
Autofluor counter – flagged as autofluorescent in microsphere protease counterscreen; compound autofluorescence counterscreen, microsphere flow cytometry; stronger effect = higher value; fluorescence intensity (test concentration not listed); 360,000 compounds, 3.1% hits; AID 624483; in the data active means fluorescence intensity above about 16000; inconclusive means no clear call, values can overlap the other calls
VHR inh abs – DUSP3 (human) phosphatase inhibition. recombinant VHR phosphatase, pNPP absorbance. inhibition, % at 13.3 µM. 290,000 compounds, 0.52% hits. AID 1654; in the data active means inhibition above about 50%
Target sequence (P51452 whole entry, looked up): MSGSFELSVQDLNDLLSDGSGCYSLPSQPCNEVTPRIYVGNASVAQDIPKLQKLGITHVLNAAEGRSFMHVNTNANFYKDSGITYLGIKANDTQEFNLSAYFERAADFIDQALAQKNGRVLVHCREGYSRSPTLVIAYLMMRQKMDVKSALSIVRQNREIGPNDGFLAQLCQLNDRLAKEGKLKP
Numbers without * were called inactive; ? = inconclusive; · = not tested or not shown. Shown are actives, neighbours in structure and some others; about 4.1% of the full set was active somewhere. Unless noted, no stated cut-off is given here; in the data, active means inhibition above about 30%; inconclusive means no clear call, values can overlap the other calls; inactive means below that.

SMILES	MazEF act	BoNT F protease	BoNT A protease	Anthrax LF inh2	Autofluor counter	VHR inh abs
CC1CC(C)CN(S(=O)(=O)c2ccc3c(c2)CCN3C(=O)CCC(=O)O)C1 (stereo not drawn)	1	-3	2	-1	4389	-2
Cc1c(C(=O)NCc2ccc3c(c2)OCCO3)sc(=O)n1Cc1cccc(C(F)(F)F)c1	·	-6	-1	-3	6041	·
COc1ccc(-c2sc(Nc3cccc4ccccc34)n[n+]2C)c(C)c1C	-13	-7	0	-6	3511	·
O=C(Nc1cccc(Cl)c1)C1=Cc2cc(Cl)ccc2OC1	3	3	0	4	2687	3
CCCNC(=O)C(Sc1ccccc1)c1ccccc1 (stereo not drawn)	-4	1	0	-1	8592	-13
O=C(COc1ccc(Cl)cc1Cl)N1CCNC1=O	5	12	2	1	2707	·
CCCCN1CC(=O)N2[C@H]3c4cc(Cl)ccc4OC[C@@H]3[C@H](C(=O)OCC)[C@]2(C)C1=O	0	-10	0	2	3044	·
CCOC(=O)c1cc2c(c(CSc3nc4ccccc4c(=O)n3Cc3ccco3)c1)OCOC2	-8	1	-1	-2	20266*	-11
CCC(=O)Nc1cc(SCCO)cc([N+](=O)[O-])c1	-4	-1	-2	-2	16916*	25
COc1ccc(-c2cc(CNc3nc(NC(C)C)nc4cc(-c5ccccc5)sc34)on2)cc1	·	-9	3	2	3050	·
COc1cc(F)ccc1-c1csc(C(NC(C)=O)c2cccc(F)c2)n1 (stereo not drawn)	·	-5	0	0	3917	·
COc1ccc(-c2ccc3c(c2)[C@@H]2C[C@H](N(C)C(=O)C(C)(C)C)[C@H]([C@H](C)O)C(=O)N2CC3)cc1	6	-6	1	-3	4082	·
Cc1cccc(Sc2c([N+](=O)[O-])ncn2C)c1	6	-1	0	1	23323*	2
CCN(CC)C(=O)c1cccc(-c2csc(C(O)c3ccco3)n2)c1 (stereo not drawn)	·	-1	0	1	2900	·
COCCn1c(SCC(=O)N(C(C)C)C(C)C)nnc1-c1cc2ccccc2cc1O	6	-3	?	-3	23496*	6
O=C(O)c1ccc2c(=O)n3c(nc2c1)/C(=C/c1ccc(Cl)cc1Cl)CC3	1	-5	1	3	3175	18
CCOc1ccc(NC(=O)NCCCSC2CCCCC2)cc1	-4	0	0	1	22514*	10
O=C1CC(=C2c3ccccc3-c3ccccc32)C(=O)N1CCN1CCN(c2ccccc2)CC1	-5	0	2	-3	19425*	·
CCCCCC(=O)Nc1cc(N(C)C)nc2ccccc12	3	9	6	-14	17328*	4
CCOC(=O)c1c(C)[nH]c(C(=O)OCc2ccccc2F)c1C	7	5	-1	4	3552	-7
O=C(CCS(=O)(=O)Cc1ccc(Cl)cc1)NCCCN1CCOCC1	-3	-1	0	-1	23981*	30
COc1cc(C(=O)NCCOc2ccc(C)c(C)c2)cc(OC)c1OC	0	-8	0	-6	3386	0
Nc1c(S(=O)(=O)c2cccs2)c2nc3ccccc3nc2n1CC1CCCO1 (stereo not drawn)	4	4	3	1	22380*	16
O=C(CSCCc1ccccn1)Nc1ccc(Br)cn1	3	-1	0	0	23013*	33
O=[N+]([O-])c1cc(C(F)(F)F)ccc1NCC1CCCO1 (stereo not drawn)	92*	?	-6	10	3747	-4
COc1ccccc1C(=O)NC(CCSC)C(=O)NCC(c1ccco1)N(C)C (stereo not drawn)	2	-3	-1	-1	21152*	11
CC1CCCCC1NC(=O)c1cn(C)c2ccc(S(=O)(=O)N3CCCC3)cc2c1=O (stereo not drawn)	-4	-3	?	-2	20217*	14
COc1cc(C2SCC(=O)N2Cc2ccccc2)ccc1O (stereo not drawn)	12	-2	-3	2	3946	10
O=C(c1cccc(S(=O)(=O)NCc2ccccc2)c1)N1CCN(c2ccccc2Cl)CC1	-9	-6	-1	-9	2910	·
COc1ccc(S(=O)(=O)O/N=C2\CCSc3ccc(C)cc32)cc1	-6	-9	-7	-1	21946*	1
